# In PubChem BioAssay (NCI):
# “And” between values parts separate entries of the source, which are not always exact repeats. Equal values may be shown once. About 83,000 compounds went through this panel and 20% of them were active in at least one assay; those are over-represented in the sample as a whole.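 Each cell line was grown in a 96-well plate and treated with one concentration of compound for 48 hours. Values below 10 were considered active.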 Unmarked numbers belong to inactive results. The source made the active and inactive calls.
# Legend:
# Assay in all cases: NCI-60 one-dose screen, 48 h (100 = growth as untreated, 0 = no growth, -100 = all killed)
# Settings in all cases: 10 µM unless noted
# HCT-15 colon = system: HCT-15 colon
# HT29 colon = system: HT29 colon
# SNB-75 CNS = system: SNB-75 CNS
# SNB-19 CNS = system: SNB-19 CNS
# U251 CNS = system: U251 CNS
# PC-3 prostate = system: PC-3 prostate
# SK-MEL-5 melanoma = system: SK-MEL-5 melanoma
# LOX IMVI melanoma = system: LOX IMVI melanoma
# SK-MEL-28 melanoma = system: SK-MEL-28 melanoma
# SK-MEL-2 melanoma = system: SK-MEL-2 melanoma
# EKVX NSCLC = system: EKVX NSCLC
# SN12C renal = system: SN12C renal
# UO-31 renal = system: UO-31 renal
# TK-10 renal = system: TK-10 renal
# ACHN renal = system: ACHN renal
# CAKI-1 renal = system: CAKI-1 renal
# A498 renal = system: A498 renal
# CCRF-CEM leukemia = system: CCRF-CEM leukemia
# MOLT-4 leukemia = system: MOLT-4 leukemia
# UACC-62 melanoma = system: UACC-62 melanoma
SMILES,growth (HCT-15 colon),growth (HT29 colon),growth (SNB-75 CNS),growth (SNB-19 CNS),growth (U251 CNS),growth (PC-3 prostate),growth (SK-MEL-5 melanoma),growth (LOX IMVI melanoma),growth (SK-MEL-28 melanoma),growth (SK-MEL-2 melanoma),growth (EKVX NSCLC),growth (SN12C renal),growth (UO-31 renal),growth (TK-10 renal),growth (ACHN renal),growth (CAKI-1 renal),growth (A498 renal),growth (CCRF-CEM leukemia),growth (MOLT-4 leukemia),growth (UACC-62 melanoma)
COCCn1cc(-c2nc(-c3cn(CCOC)c4ncccc34)cs2)c2ccccc21,18.1%,89.5%,64.6%,71.1%,72.8%,73.1%,7.97% (active),86.1%,105%,59.9%,27.9%,107%,98.6%,33.3%,91.6%,94.6%,123%,128%,122%,–
O=C1C(c2c[nH]c3ccccc23)=C(c2coc3cc(Br)ccc23)C(=O)N1O,97.2%,103%,65.4%,103%,101%,89.6%,97.2%,62.2%,–,97.4%,84.3%,97.9%,73.4%,137%,–,100%,54.4%,89.4%,98.9%,84.7%
COC(=O)c1nc(-c2ccc(C)cc2)oc1S(=O)(=O)c1ccc(Cl)cc1,73.5%,102%,100%,96.4%,93.4%,97%,96.5%,42.3%,99%,102%,108%,83.6%,75.1%,93.5%,80.4%,95%,113%,-15.8% (active),-21% (active),–
O=C(N=Nc1c(O)[nH]c2ccccc12)Nc1ccc(Br)cc1,77%,97.6%,105%,96.5%,101%,91.9%,81.9%,78%,89.3%,93.5%,86.6%,99.3%,66.8%,90%,83.7%,76.3%,72%,-43.8% (active),90.2%,–
COc1ccc(NC(=O)Nc2ccccc2CNc2nc(Nc3ccc(OCCN4CCCC4)cc3)ncc2Cl)cc1,5.09% (active),3.08% (active),-47.8% (active),33.9%,-15.2% (active),23.3%,-40.6% (active),-99% (active),–,-20.2% (active),55.4%,-44.2% (active),-86% (active),1.49% (active),-94.7% (active),-79.1% (active),51.9%,1.9% (active),1.79% (active),-53.4% (active)
O=C(/C=C/c1ccccc1)c1cccs1,95.1% and 95.5%,99.8% and 90.7%,102% and 97.3%,93.6% and 104%,80.8% and 85.9%,90.8% and 103%,101% and 100%,82.1% and 64.5%,–,105% and 107%,97.6% and 94.7%,96.7% and 94.1%,88.9% and 94.1%,95.5% and 103%,–,99.9% and 93.7%,94.4% and 91.6%,82.7%,109% and 96%,92.9% and 99.6%
COc1ccc(-c2cc(-c3cccc(Cl)c3)c(C#N)c(=O)[nH]2)c(OC)c1,97.7%,118%,72.7%,94.2%,96.4%,92.3%,94.2%,101%,92.2%,105%,95.2%,97.1%,85.3%,103%,97.2%,90.9%,68.2%,-2.24% (active),103%,–
CON1CCC[C@]2(C)[C@H]3CC[C@@H]4[C@H]5[C@@H](O)C(C)(C)CC[C@]5(CO)CC[C@@]4(C)[C@]3(C)CC[C@H]2C1(C)C,106%,91.2%,98.7%,100%,90%,59.6%,102%,87.7%,–,103%,98.1%,93.1%,95.2%,105%,107%,97.4%,114%,94.5%,83.7%,96%
C=CCOc1ccc(/C=C2\SC(=S)N(CCc3ccc(O)cc3)C2=O)cc1,82.9%,88.4%,82%,93.3%,86%,90.4%,94.4%,-71.2% (active),–,106%,91.4%,84.4%,61.3%,106%,–,71.2%,65.6%,5.72% (active),40.4%,73.8%
CCOC(=O)c1cnn(-c2ccc(S(N)(=O)=O)cc2)c1N,108%,102%,78.1%,100%,103%,103%,113%,96.9%,–,93.6%,101%,98%,64.8%,99.6%,116%,150%,70.4%,85.3%,100%,97.5%
COCCOc1cc2ncnc(N3CCN(S(=O)(=O)c4ccccc4Cl)CC3)c2cc1OCCOC,52.3%,81.8%,88.2%,86.1%,90.1%,71.2%,58.8%,83.1%,82.8%,88.1%,90.9%,105%,70%,98.9%,97.5%,86.6%,54.9%,79%,65.2%,–
CCNC(=O)Oc1ccc(/C(=C(/C)Cc2ccc(OC)cc2)c2ccc(OCCN(CC)CC)cc2)cc1,2.84% (active),-42.2% (active),80.8%,74.5%,33.9%,56.5%,-97.1% (active),-75.2% (active),-60% (active),86.5%,69.6%,68.6%,43.1%,65.9%,81.5%,61.4%,80%,35.6%,14.7%,–
Cn1cc(-c2csc(-c3cn(CCOC(N)=O)c4ccccc34)n2)c2cccnc21,64%,47.6%,80.7%,78.6%,77.8%,63.6%,71.9%,79%,92.5%,84.8%,68.7%,88.3%,79.6%,82.6%,97%,88.2%,19%,73.9%,69.1%,–
COc1ccc(/C=C2\COc3ccc(O)c(O)c3C2=O)c(OC)c1OC,1.33% (active),44.7%,37.9%,28.2%,14.4%,36.8%,35.5%,0.166% (active),–,70.3%,65.7%,0.808% (active),-5.7% (active),45.1%,–,39%,109%,3.07% (active),1.41% (active),-56.9% (active)
CCCO/N=C/c1ccccn1,106% and 103%,96.8% and 93.4%,85.2% and 85.5%,97.8% and 105%,103% and 101%,117% and 96.1%,104% and 108%,108% and 98.5%,–,116% and 94.7%,108% and 96.8%,94.1% and 108%,89.5% and 93%,112% and 89.3%,–,109%,101% and 117%,80.9% and 105%,124% and 102%,99.2% and 108%
